Activity calls are given as the source filed them.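 Rule for the calls, unless noted: active = response below a set limit, under 55% cells CD8-positive and vesicle-bound, and CD8 cells' 90th-percentile brightness under 279; inactive = the rest.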

Data on 13 compounds can be found in PubChem BioAssay.

Assay [1] can be described thus: reduced mouse 2C T cell binding to pMHC/ICAM-1 vesicles – MLPCN validation set, flow cytometry, LFA-1/ICAM-1 modulator project, pilot screen (AID 2523).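 For vesicle binding response: mean PE anti-B7-1 fluorescence of CD8+ cells relative to row control; 100% = QL9-loaded vesicles with DMSO vehicle in the same plate row.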 As to conditions: 2C mouse CD8+ T cells, at 7 µM, stronger effect = lower value; double positive events: measured here: CD8+/vesicle+ event percentage.
The target of assay [2] is Integrin beta-1 (Homo sapiens) + Integrin alpha-4 (Homo sapiens) (UniProt P13612+P05556). Nature of the assay: alpha4beta1 integrin LIBS antibody binding reduction – U937 cells, HUTS-21 mAb, flow cytometry, validation set, VLA-4 allosteric modulator project, pilot screen (AID 2674;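 active = inhibition above 50%, about 3 SD of the validation set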;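 note: antibody binding induced by the VLA-4 ligand LDV present at three times its Kd; 0% = LDV ligand with antibody and no compound and 100% = antibody without LDV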). As to conditions: HUTS-21 LIBS mAb binding, at 6.7 µM, stronger effect = higher value, binding induced by LDV ligand. On the technique in general: Flow cytometry measures light scatter and fluorescence of single cells or particles in a stream.
Integrin beta-1 (Homo sapiens) + Integrin alpha-4 (Homo sapiens), sequence (P05556 whole entry, looked up): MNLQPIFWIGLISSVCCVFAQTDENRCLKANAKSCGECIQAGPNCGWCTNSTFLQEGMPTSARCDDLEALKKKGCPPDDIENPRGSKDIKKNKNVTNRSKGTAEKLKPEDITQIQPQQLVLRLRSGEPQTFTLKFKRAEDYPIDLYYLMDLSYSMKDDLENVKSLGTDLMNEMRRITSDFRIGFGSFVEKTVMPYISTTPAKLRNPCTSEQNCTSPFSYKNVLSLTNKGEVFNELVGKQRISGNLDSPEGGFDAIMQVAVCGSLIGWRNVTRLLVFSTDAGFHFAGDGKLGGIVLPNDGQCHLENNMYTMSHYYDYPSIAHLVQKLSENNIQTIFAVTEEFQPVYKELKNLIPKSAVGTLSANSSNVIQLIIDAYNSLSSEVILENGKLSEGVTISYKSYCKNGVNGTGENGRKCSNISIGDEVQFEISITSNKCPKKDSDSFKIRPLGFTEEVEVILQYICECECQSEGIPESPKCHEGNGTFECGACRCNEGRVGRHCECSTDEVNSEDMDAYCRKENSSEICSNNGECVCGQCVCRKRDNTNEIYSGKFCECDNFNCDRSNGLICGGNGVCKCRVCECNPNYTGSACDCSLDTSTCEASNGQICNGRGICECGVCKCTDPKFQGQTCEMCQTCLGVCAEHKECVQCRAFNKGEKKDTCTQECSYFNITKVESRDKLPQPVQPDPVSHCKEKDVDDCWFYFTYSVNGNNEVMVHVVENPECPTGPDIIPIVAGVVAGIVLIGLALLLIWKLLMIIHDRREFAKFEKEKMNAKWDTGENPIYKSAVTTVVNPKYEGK
Integrin beta-1 (Homo sapiens) + Integrin alpha-4 (Homo sapiens), sequence (P13612 whole entry, looked up): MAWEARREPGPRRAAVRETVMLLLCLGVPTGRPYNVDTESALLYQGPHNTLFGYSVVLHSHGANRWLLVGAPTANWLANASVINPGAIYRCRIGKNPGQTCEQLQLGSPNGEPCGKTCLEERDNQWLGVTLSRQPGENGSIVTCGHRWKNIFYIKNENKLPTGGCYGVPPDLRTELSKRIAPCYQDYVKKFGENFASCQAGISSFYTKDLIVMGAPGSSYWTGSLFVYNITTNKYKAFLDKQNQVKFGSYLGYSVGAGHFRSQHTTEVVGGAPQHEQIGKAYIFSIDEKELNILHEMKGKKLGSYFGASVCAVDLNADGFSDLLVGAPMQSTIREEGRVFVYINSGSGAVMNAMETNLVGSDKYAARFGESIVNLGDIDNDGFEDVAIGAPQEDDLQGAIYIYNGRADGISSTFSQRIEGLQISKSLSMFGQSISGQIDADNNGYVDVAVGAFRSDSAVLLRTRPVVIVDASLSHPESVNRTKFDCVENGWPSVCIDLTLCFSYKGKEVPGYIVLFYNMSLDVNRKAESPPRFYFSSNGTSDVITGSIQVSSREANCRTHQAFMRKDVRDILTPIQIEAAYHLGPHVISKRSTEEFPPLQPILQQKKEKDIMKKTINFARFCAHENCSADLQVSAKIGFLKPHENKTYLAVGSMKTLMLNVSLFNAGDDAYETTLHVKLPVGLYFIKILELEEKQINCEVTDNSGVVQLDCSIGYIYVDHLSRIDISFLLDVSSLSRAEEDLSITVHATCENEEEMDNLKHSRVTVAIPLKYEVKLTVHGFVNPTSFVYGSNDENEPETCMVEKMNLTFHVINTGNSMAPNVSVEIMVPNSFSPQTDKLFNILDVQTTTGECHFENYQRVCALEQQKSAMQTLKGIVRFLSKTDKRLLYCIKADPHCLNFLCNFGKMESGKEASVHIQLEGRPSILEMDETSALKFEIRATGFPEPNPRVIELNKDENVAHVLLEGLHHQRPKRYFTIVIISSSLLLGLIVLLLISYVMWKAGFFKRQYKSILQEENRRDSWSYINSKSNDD

Assay [3] is described as follows: calorie-restriction mimetic ROS inhibitors, yeast – validation compound set, pilot screen (AID 2706;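 active = superoxide response below 65% of plate, a cut near 3 SD across the whole screen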;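 note: yeast exposed to compound for one week at 30 degrees C before staining; 100% = mean of all compound wells on the same plate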). Conditions: S. cerevisiae aging, superoxide DHE fluorescence; at 10 µM, stronger effect = lower value.
Assay [4] concerns the target Beta-adrenergic receptor kinase 1 (Homo sapiens) (UniProt P25098). Nature of the assay: GRK2 binders displacing RNA aptamer, biochemical, validation, human GRK2, bead flow cytometry (AID 488806;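 active = aptamer binding inhibition above 30%, about 3 SD of noise from non-fluorescent compounds; inactive = inhibition at or below 30%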). As to conditions: bead-bound GRK2, FAM-aptamer displacement, at 10 µM, stronger effect = higher value.
Assay [5] concerns the target Beta-2 adrenergic receptor (Homo sapiens) (UniProt P07550). The experiment in a line: agonist-induced loss of surface beta2AR – cell-based, FAP fluorogen, flow cytometry, validation set, pilot screen (AID 504459;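 active = percent response above 42, roughly 3 SD of non-fluorescent test compounds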;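 note: agonist-driven loss of surface beta2AR via internalization measured by FAP dye flow cytometry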). As to conditions: Am2.2-beta2AR cells, at 10 µM, stronger effect = higher value.
The target of assay [6] is AP-2 complex subunit beta (Homo sapiens) (UniProt P63010). The experiment in a line: beta-arrestin/AP2 interaction blockers – biochemical, validation set, GST-AP2 beads, flow cytometry, pilot screen (AID 504541;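 active = inhibition above 54%, about 3 SD of non-fluorescent compounds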;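 note: AP2 carries R879A mutation and is captured from E. coli lysate; bead-bound FITC arrestin peptide fluorescence measuring arrestin peptide binding to AP2; 0% = DMSO wells and 100% = excess unlabeled arrestin peptide control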). As to conditions: FITC arrestin peptide, at 10 µM, stronger effect = higher value, AP2 beta2 appendage fragment, R879A mutant.
AP-2 complex subunit beta (Homo sapiens), sequence (P63010 whole entry, looked up, the tested form may be a part, one chain of several): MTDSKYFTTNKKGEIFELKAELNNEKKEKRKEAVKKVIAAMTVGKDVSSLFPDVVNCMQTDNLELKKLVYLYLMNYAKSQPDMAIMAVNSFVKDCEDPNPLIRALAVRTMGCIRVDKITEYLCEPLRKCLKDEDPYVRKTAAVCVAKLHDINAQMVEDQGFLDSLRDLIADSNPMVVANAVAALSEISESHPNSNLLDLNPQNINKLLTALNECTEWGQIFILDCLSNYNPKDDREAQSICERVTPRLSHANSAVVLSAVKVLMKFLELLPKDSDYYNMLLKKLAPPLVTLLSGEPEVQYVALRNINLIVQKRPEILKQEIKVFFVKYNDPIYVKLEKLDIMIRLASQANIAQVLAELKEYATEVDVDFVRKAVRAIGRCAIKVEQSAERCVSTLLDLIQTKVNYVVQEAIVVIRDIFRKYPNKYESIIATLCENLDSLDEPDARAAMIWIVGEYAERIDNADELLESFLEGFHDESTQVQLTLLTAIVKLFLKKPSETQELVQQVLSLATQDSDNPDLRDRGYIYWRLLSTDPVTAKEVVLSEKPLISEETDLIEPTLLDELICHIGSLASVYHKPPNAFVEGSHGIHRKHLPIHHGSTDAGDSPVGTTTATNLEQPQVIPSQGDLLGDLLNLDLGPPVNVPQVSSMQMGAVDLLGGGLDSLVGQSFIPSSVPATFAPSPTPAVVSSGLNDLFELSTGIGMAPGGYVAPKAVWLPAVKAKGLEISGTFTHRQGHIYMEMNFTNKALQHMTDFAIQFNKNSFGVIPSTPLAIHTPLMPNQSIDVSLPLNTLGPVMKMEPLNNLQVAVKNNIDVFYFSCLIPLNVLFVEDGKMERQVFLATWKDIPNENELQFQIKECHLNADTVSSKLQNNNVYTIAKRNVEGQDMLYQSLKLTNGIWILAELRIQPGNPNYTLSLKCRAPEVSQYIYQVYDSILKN
A short description of assay [7]: cytosolic pH regulators acting via V-ATPase – S. cerevisiae, pHLuorin, HTS validation (AID 504600; in the data active = response above about 15%;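 note: plate controls were DMSO for no effect and reference compound for full effect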). As to conditions: V-ATPase proton transport, at 10 µM, stronger effect = higher value.
Assay [8] concerns anti-desmoglein-3 scFv antibody binding to human DSG3. Nature of the assay: blockers of pathogenic pemphigus antibody–desmoglein-3 binding – biochemical, validation compound set, bead-based, flow cytometry, pilot screen (AID 588368;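 active = binding below the plate cutoff, the plate median minus 3 SD, with a reading above zero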;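 note: signal is the median channel fluorescence of bead-bound GFP antibody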). Conditions: Protein G beads, DSG3-Fc, scFv-GFP binding, at 10 µM, stronger effect = lower value.
Assay [9] is described as follows: Nile Red efflux blockade in pump-expressing yeast – validation compound set, multiplex, phenotypic, pilot screen (AID 588506;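 active = efflux inhibition above 0.42, the validation set average plus 4 SD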;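 note: Nile Red retained in cells so higher fluorescence means more efflux inhibition; 0 = negative control wells and 1 = enniatin B 25 µM full block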). As to conditions: S. cerevisiae pump-expressing triplex, Nile Red efflux flow cytometry; at 10 µM; stronger effect = higher value; the pumps come from Candida albicans.
Assay [10] addresses ATP-binding cassette sub-family B member 6 (Homo sapiens) (UniProt Q9NP58). Nature of the assay: blockers of ABCB6-driven porphyrin uptake – K562-ABCB6 cells, flow cytometry, validation set, pilot screen (AID 588550;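 active = inhibition above the screen-wide mean plus 3 SD, about 51%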;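 note: 0% = DMSO wells and 100% = benzethonium chloride 70 µM positive control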). As to conditions: K562-ABCB6 porphyrin accumulation, 1 h, at 10 µM, stronger effect = higher value.
Assay [11] can be described thus: AML differentiation inducers, ER-HoxA9 marrow cells – cell-based, GFP/MAC1 double positive, flow cytometry, validation set, primary screen (AID 588685;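 active = differentiation response of at least 50%, scaled between solvent and reference control, from cells with both markers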;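 note: compound exposure lasts four days before antibody staining and flow analysis; 0% = DMSO wells and 100% = 5 µM fulvestrant positive control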). Conditions: stronger effect = higher value, normalized: vehicle 0, fulvestrant 100.

Beta-adrenergic receptor kinase 1 (Homo sapiens), sequence (P25098 whole entry, looked up): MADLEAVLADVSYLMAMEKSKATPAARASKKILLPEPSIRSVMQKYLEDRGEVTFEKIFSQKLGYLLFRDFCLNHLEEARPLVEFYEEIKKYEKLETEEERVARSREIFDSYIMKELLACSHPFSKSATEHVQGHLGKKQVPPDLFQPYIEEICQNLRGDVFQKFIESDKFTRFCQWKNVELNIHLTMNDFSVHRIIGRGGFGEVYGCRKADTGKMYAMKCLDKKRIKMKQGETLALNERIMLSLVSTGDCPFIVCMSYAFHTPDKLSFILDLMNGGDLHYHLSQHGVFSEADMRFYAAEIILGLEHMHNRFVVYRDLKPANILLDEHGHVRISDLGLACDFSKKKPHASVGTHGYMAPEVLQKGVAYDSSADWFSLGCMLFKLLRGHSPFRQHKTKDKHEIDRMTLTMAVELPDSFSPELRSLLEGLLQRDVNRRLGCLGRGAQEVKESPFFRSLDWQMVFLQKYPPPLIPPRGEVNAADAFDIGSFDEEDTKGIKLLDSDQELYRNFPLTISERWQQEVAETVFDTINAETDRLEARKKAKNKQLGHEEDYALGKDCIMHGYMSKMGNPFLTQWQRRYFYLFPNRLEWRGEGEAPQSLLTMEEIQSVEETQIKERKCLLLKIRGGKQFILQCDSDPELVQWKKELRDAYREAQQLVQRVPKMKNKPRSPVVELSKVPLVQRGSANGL
Beta-2 adrenergic receptor (Homo sapiens), sequence (P07550 whole entry, looked up): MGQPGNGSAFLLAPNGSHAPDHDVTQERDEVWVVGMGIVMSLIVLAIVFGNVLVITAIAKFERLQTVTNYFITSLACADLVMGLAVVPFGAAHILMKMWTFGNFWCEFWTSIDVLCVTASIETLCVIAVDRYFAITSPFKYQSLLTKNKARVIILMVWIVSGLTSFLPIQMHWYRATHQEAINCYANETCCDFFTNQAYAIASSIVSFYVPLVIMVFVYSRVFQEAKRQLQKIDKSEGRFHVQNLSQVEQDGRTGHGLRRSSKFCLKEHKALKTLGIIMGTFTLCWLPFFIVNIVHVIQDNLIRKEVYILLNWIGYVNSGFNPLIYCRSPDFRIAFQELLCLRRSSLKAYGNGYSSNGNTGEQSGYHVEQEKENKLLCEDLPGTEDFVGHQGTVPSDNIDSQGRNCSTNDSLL
ATP-binding cassette sub-family B member 6 (Homo sapiens), sequence (Q9NP58 whole entry, looked up): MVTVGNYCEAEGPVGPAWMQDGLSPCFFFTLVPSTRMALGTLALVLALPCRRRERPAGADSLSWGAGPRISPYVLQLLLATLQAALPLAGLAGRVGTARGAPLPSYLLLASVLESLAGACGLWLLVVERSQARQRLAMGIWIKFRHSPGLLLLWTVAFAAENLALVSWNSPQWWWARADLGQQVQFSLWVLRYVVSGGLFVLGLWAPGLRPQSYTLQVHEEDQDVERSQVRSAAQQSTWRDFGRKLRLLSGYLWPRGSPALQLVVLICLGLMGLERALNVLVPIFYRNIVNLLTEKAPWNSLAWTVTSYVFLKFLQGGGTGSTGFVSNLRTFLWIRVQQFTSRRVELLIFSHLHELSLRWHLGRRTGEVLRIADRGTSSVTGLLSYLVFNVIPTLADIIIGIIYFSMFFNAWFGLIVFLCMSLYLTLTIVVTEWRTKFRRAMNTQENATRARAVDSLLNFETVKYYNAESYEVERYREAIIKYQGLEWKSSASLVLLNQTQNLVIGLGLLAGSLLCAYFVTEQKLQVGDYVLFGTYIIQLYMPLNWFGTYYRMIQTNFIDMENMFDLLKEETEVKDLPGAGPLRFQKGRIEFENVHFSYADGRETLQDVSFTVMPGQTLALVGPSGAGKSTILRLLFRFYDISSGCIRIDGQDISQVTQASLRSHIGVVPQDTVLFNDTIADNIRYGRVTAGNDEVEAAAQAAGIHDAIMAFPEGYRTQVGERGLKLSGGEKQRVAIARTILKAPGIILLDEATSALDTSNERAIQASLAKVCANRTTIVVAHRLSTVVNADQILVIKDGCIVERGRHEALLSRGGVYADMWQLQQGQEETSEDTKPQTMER

`COc1ccc(C(=O)/C=C2/c3ccccc3CC(C)(C)N2C)cc1`: the double positive events in [1] was 59.8%. Further, the vesicle binding response in assay [1] is 124% (inactive). Also, the inhibition in assay [2] is 2.93% (inactive); in [6], -8.96% (inactive); in assay [10] it was 7% (inactive). For the same compound, in [3], the superoxide response (% of plate) is 99% (inactive). In addition, in assay [4], the aptamer binding inhibition is 3% (inactive). Further, the values for the response in assay [5] and in assay [7] were 23.7% (inactive) and -3.68% (inactive), respectively. In addition, the binding (% of control) in [8] is 98.3% (inactive). Moreover, the efflux inhibition (fraction of control) in assay [9] is -0.25 (inactive). In assay [11], the differentiation response was -7.5% (inactive).

The compound `COc1ccc(/C=C\C(=O)c2c(O)ccc3c(C)cc(=O)oc23)cc1OC` came in with a double positive events in assay [1] of 60.8%. For the same compound, the vesicle binding response in assay [1] is 182% (inactive). For the same compound, the values for the inhibition in [2], in [6] and in assay [10] were 14.2% (inactive), 60.6% (active) and -4% (inactive), respectively. Moreover, the superoxide response (% of plate) in assay [3] is 94.3% (inactive). Besides, the aptamer binding inhibition in [4] was 1% (inactive). The response was 16.8% (inactive) in [5] and -0.16% (inactive) in assay [7]. Further, the binding (% of control) in assay [8] was 106% (inactive). Besides, the efflux inhibition (fraction of control) in [9] was 0.29 (inactive). For the same compound, the differentiation response in [11] is -1.05% (inactive).

In assay [1], `CC(C)OC(=O)C(C)(C)Oc1ccc(C(=O)c2ccc(Cl)cc2)cc1` came in with a double positive events of 54.1%. For the same compound, the vesicle binding response in assay [1] was 223% (inactive). Moreover, the inhibition is 12.8% (inactive) in [2], -5.48% (inactive) in assay [6] and 7% (inactive) in assay [10]. Further, the superoxide response (% of plate) in assay [3] is 106% (inactive). Also, in [4], the aptamer binding inhibition is -1% (inactive). For the same compound, the response in assay [7] was 0.98% (inactive). Moreover, the binding (% of control) in [8] was 103% (inactive). For the same compound, the efflux inhibition (fraction of control) in assay [9] was -0.09 (inactive). Also, the differentiation response in assay [11] was -13.1% (inactive).

For `O=C(O)c1cc(-c2ccccc2)nc2ccccc12`, the double positive events in assay [1] came out at 62%. Moreover, the vesicle binding response in assay [1] is 151% (inactive). In addition, the inhibition was 23.1% (inactive) in [2], 27.6% (inactive) in [6] and -2% (inactive) in assay [10]. Also, in [3], the superoxide response (% of plate) is 98.3% (inactive). Besides, the aptamer binding inhibition in assay [4] is 4% (inactive). For the same compound, the response in assay [7] is -5.56% (inactive). The binding (% of control) in assay [8] is 96.2% (inactive). Besides, the efflux inhibition (fraction of control) in assay [9] is 0.1 (inactive). Moreover, the differentiation response in assay [11] is 6.26% (inactive).

On to `CC12CCC(C(=O)Nc3ccccc3Br)(C/C1=N\O)C2(C)C` (stereo not given), for which, in assay [1], the double positive events amounted to 58.3%. Further, in assay [1], the vesicle binding response is 154% (inactive). Also, the inhibition in [2] was -6.77% (inactive); in assay [6] it was -0.26% (inactive); in assay [10] it was 9% (inactive). Besides, the superoxide response (% of plate) in [3] was 92.2% (inactive). Further, the aptamer binding inhibition in assay [4] is 3% (inactive). Further, in assay [7], the response was 2.28% (inactive). The binding (% of control) in assay [8] was 96% (inactive). Besides, the efflux inhibition (fraction of control) in [9] was -0.12 (inactive). Also, the differentiation response in assay [11] was -9.89% (inactive).

`CNC[C@H](O)c1cccc(O)c1` showed a double positive events in [1] of 61.2%. Moreover, the vesicle binding response in assay [1] was 124% (inactive). For the same compound, the values for the inhibition in [2], in assay [6] and in assay [10] were -10.5% (inactive), -4.38% (inactive) and -8% (inactive), respectively. Also, the superoxide response (% of plate) in [3] was 96.3% (inactive). Besides, in assay [4], the aptamer binding inhibition is 0% (inactive). Besides, the response in [7] is 3.91% (inactive). In [8], the binding (% of control) is 102% (inactive). Further, the efflux inhibition (fraction of control) in assay [9] is 0.875 (active). In addition, the differentiation response in assay [11] is 7.13% (inactive).

Regarding `C[C@]12CCC(=O)C[C@@H]1CC[C@@H]1[C@@H]2CC[C@]2(C)C=CC[C@@H]12`, the double positive events in [1] was determined as 51.4%. Further, the vesicle binding response in assay [1] was 201% (inactive). For the same compound, the results for the inhibition in [2], in assay [6] and in [10] were 5.36% (inactive), 2.65% (inactive) and 4% (inactive), respectively. Further, the superoxide response (% of plate) in assay [3] was 111% (inactive). Moreover, the aptamer binding inhibition in [4] is 2% (inactive). Moreover, in assay [7], the response was 17% (active). In assay [8], the binding (% of control) is 103% (inactive). Further, in assay [9], the efflux inhibition (fraction of control) is 0.1 (inactive). For the same compound, in assay [11], the differentiation response was 28.9% (inactive).

Regarding `O=C(/C=C/c1ccco1)NCc1ccc2c(c1)OCO2`, the double positive events in assay [1] came to 63%. The vesicle binding response in assay [1] is 260% (inactive). For the same compound, the inhibition is -3.16% (inactive) in assay [2], -3% (inactive) in assay [6] and 8% (inactive) in [10]. Further, the superoxide response (% of plate) in assay [3] is 101% (inactive). Also, in assay [4], the aptamer binding inhibition is 0% (inactive). The figures for the response in [5] and in assay [7] were -2.38% (inactive) and 1.08% (inactive), respectively. The binding (% of control) in [8] is 94.7% (inactive). The efflux inhibition (fraction of control) in [9] is 0.19 (inactive). The differentiation response in assay [11] was -10.4% (inactive).

`Cc1ccc(P(=O)(CSC(=N)N)c2ccc(C)cc2)cc1` showed a double positive events in assay [1] of 60.2%. The vesicle binding response in assay [1] is 155% (inactive). The inhibition in assay [2] is 4.27% (inactive); in [6], 2.42% (inactive); in assay [10], 35% (inactive). In addition, the superoxide response (% of plate) in [3] was 95% (inactive). For the same compound, in assay [4], the aptamer binding inhibition was 8% (inactive). The response in assay [5] was 1.61% (inactive); in [7], -0.71% (inactive). The binding (% of control) in assay [8] was 104% (inactive). In addition, the efflux inhibition (fraction of control) in assay [9] is 0.3 (inactive). In addition, in assay [11], the differentiation response was 4.2% (inactive).

Compound `Cc1cccc(C2=N/C(=C\c3cccnc3)C(=O)O2)c1` showed a double positive events in [1] of 63.6%. Further, in assay [1], the vesicle binding response is 179% (inactive). Further, the figures for the inhibition in assay [2], in [6] and in assay [10] were 5.03% (inactive), -1.05% (inactive) and 3% (inactive), respectively. In addition, the superoxide response (% of plate) in [3] was 98.1% (inactive). In addition, the aptamer binding inhibition in assay [4] was 2% (inactive). The response in assay [5] was 13.3% (inactive); in assay [7] it was -1.71% (inactive). Also, the binding (% of control) in [8] is 104% (inactive). Besides, the efflux inhibition (fraction of control) in assay [9] was 0.12 (inactive). Also, in assay [11], the differentiation response is 103% (active).

Regarding `CCOc1ccc(CC2c3cc(OCC)c(OCC)cc3CCN2C(=O)CN2CCN(C)CC2)cc1OCC` (stereo not given), in assay [1], the double positive events came to 61.7%. In addition, in [1], the vesicle binding response was 160% (inactive). Moreover, the inhibition is -11.3% (inactive) in [2], 5.19% (inactive) in [6] and 4% (inactive) in [10]. Also, the superoxide response (% of plate) in [3] was 82.4% (inactive). Also, the aptamer binding inhibition in [4] was 0% (inactive). The response in assay [5] was -8.24% (inactive); in assay [7] it was -5.23% (inactive). Also, the binding (% of control) in [8] is 108% (inactive). Also, the efflux inhibition (fraction of control) in assay [9] is -0.04 (inactive). Also, the differentiation response in assay [11] is -3.02% (inactive).

`CN(C)CCCNc1ncnc2c1cnn2-c1ccccc1` registered a double positive events in assay [1] of 70.3%. Also, the vesicle binding response in [1] is 336% (inactive). Further, the results for the inhibition in assay [2], in [6] and in assay [10] were 16% (inactive), -0.95% (inactive) and 12% (inactive), respectively. In addition, in assay [3], the superoxide response (% of plate) is 94.4% (inactive). Also, the aptamer binding inhibition in [4] was -2% (inactive). The response in [5] was 8.67% (inactive); in assay [7], 1.69% (inactive). Further, the binding (% of control) in assay [8] was 97% (inactive). Moreover, the efflux inhibition (fraction of control) in assay [9] was 0.12 (inactive). The differentiation response in assay [11] was 23.2% (inactive).

`N=c1ccn(CC(=O)NC(N)=O)c2ccccc12` yielded a double positive events in assay [1] of 55.8%. In addition, the vesicle binding response in assay [1] was 241% (inactive). Also, the inhibition is 12.8% (inactive) in assay [2], 8.55% (inactive) in [6] and -15% (inactive) in assay [10]. Besides, the superoxide response (% of plate) in [3] was 99.5% (inactive). In assay [4], the aptamer binding inhibition is 4% (inactive). The response in assay [7] is 14.2% (inactive). Moreover, the binding (% of control) in assay [8] was 95.7% (inactive). The efflux inhibition (fraction of control) in assay [9] was -0.09 (inactive). Besides, in [11], the differentiation response is -3.43% (inactive).

In general, inhibition refers to the change of the read-out against control, counted positive when it falls.
